Here are results for six compounds from PubChem BioAssay.

Assay [1] deals with Albumin (Bos taurus) (UniProt P02769). Kind of assay: compounds binding labelled BSA control protein – biochemical, small-molecule microarray, Alexa647 label, 635/667 nm fluorescence, artefact control for SMM control protein annotation, profiling panel (AID 1118).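 Also: score merges 667 nm emission intensity and signal-to-noise per printed compound spot.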 The settings on record: BSA-A647 binding, fluorescence 635 nm, higher = more signal.
A short description of assay [2]: probe aXIP binding to arrayed compounds – biochemical, NeuroSMM set, 635/667 nm fluorescence, primary screen (AID 1119).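 Also: probe is the protein aXip251-270 applied at 1 µg/mL to compound-printed slides; binding of probe to printed compounds measured as 667 nm fluorescence plus signal to noise.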 The following applies: small-molecule microarray, higher = more signal, called active from +8 up or from −8 down.
Assay [3] is described as follows: probe aNOTCH3 binding on compound microarray – biochemical, small-molecule microarray, 635/667 nm fluorescence, primary screen (AID 1120).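 Also: probe is a biotin-tagged antibody raised against NOTCH3 rather than NOTCH3 protein; score merges spot fluorescence near 667 nm with spot signal to noise.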 The following applies: higher = more signal.
Assay [4] is described as follows: probe aNOTCH2 binding on compound microarray – biochemical, small-molecule microarray, 635/667 nm fluorescence, primary screen (AID 1121).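 Also: score merges feature fluorescence read at 667 nm with its signal to noise.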 The settings on record: higher = more signal.
In assay [5] the target is Carbonic anhydrase 2 (Homo sapiens) (UniProt P00918). Kind of assay: compounds binding carbonic anhydrase 2 – biochemical, small-molecule microarray, Alexa647-labelled CAII, profiling panel (AID 1122). The following applies: CAII-A647 binding fluorescence, higher = more signal.
A short description of assay [6]: COS7 lysate on small-molecule microarray, probe aHis, 635 nm (AID 1123).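 Also: z-score combines 667nm fluorescence intensity with signal-to-noise per printed compound spot.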 The following applies: COS7 cell lysate, fluorescence, higher = more signal.
The nature of assay [7]: probe aLAP1 signal on lysate-treated microarray – cell lysate, small-molecule microarray, COS7 lysate, primary screen (AID 1124).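 Also: lysate comes from COS7 cells expressing LAP1 and is applied at 0.3 µg/mL; score merges spot fluorescence near 667 nm with signal-to-noise over triplicate slides.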 The settings on record: probe aLAP1, fluorescence, higher = more signal.
The subject of assay [8] is Sam68 (KHDRBS1). Kind of assay: compounds binding KHDRBS1 protein – biochemical, small-molecule microarray, 635 nm fluorescence, primary screen (AID 1125).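 Also: score merges 667 nm channel intensity with signal to noise over triplicate slides.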 The settings on record: higher = more signal.
For assay [9], the system named is Chordin-like protein 2 (CHRDL2). Kind of assay: compounds binding chordin-like 2 – biochemical, small-molecule microarray, 635 nm fluorescence, primary screen (AID 1126).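 Also: printed compound slides probed with Chrdl2 protein at 4 µg/mL for 1 h at 4 C; score merges 667 nm emission intensity with signal to noise over three replicate slides.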 The following applies: fluorescence 635 nm, higher = more signal.
Assay [10] deals with Concanavalin-A (Canavalia ensiformis) (UniProt P02866). Kind of assay: compounds binding concanavalin A lectin – biochemical, small-molecule microarray, Alexa647 label, 635 nm, artefact control for SMM control protein annotation, primary screen (AID 1127).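 Also: z combines 667 nm emission intensity with signal-to-noise across three replicate slides.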 The following applies: ConA-A647 binding fluorescence, higher = more signal.
Assay [11] in a line: compounds binding Alexa647 anti-His antibody – biochemical, small-molecule microarray, 635 nm fluorescence, artefact control for SMM control protein annotation, primary screen (AID 1128).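 Also: score merges feature fluorescence with signal-to-noise for each printed compound spot.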 The settings on record: higher = more signal.
Assay [12] relates to Human papillomavirus type 1a E7 protein (residues 1-88). Description: HPV1a E7 small-molecule binders, primary screen, biochemical, small-molecule microarray, residues 1-88, 635 nm (AID 1129). The following applies: small-molecule microarray binding, fluorescence 635 nm; higher = more signal.
The target in assay [13] is Focal adhesion kinase 1 (Homo sapiens) (UniProt Q05397). Kind of assay: PTK2 protein binding on printed compound slides – biochemical, small-molecule microarray, 635/667 nm fluorescence, BSA, DTT, primary screen (AID 1130).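 Also: composite of spot emission at 667 nm and signal to noise over triplicate slides.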 The following applies: 635 nm fluorescence, higher = more signal.
Assay [14] relates to Fibrinogen (Alexa647-labelled). Description: Alexa647-fibrinogen binding to printed small molecules – biochemical, small-molecule microarray, 635/667 nm fluorescence, artefact control for SMM control-protein annotation, profiling panel (AID 1131).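 Also: z-score merges 667 nm fluorescence with per-spot signal-to-noise over triplicate slides.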 The settings on record: fibrinogen-A647 binding fluorescence, higher = more signal.
Assay [15] deals with Follistatin (Homo sapiens) (UniProt P19883). Kind of assay: FST protein binding to printed compounds – biochemical, small-molecule microarray, 635/667 nm fluorescence, primary screen (AID 1132). The following applies: 635 nm fluorescence, higher = more signal.
For assay [16], the target named is Fibroblast growth factor 2 (Homo sapiens) (UniProt P09038). Description: basic fibroblast growth factor binding to printed compounds – biochemical, small-molecule microarray, 635/667 nm fluorescence, primary screen (AID 1133). The following applies: FGF2, fluorescence 635/667, higher = more signal.
Assay [17] can be described thus: JC-1 mitochondrial potential readout, lung cancer cells – cell-based, A549, JC-1 fluorescence, basal, 24 h, 100 nL, profiling panel (AID 1138).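 Also: A549 lung adenocarcinoma cells under basal conditions with no added stimulus; test concentration not given here.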 The following applies: higher = more signal.
The test system of assay [18] is Lefty1. Description: Lefty1 protein binding to printed compounds – biochemical, small-molecule microarray, 635/667 nm fluorescence, primary screen (AID 1139). The following applies: fluorescence 635/667, higher = more signal.
Assay [19] concerns wheat germ agglutinin (Triticum aestivum), Alexa647-labelled. Description: Alexa647-WGA lectin binding to printed small molecules – biochemical, small-molecule microarray, 635/667 nm fluorescence, artefact control for SMM control-protein annotation, profiling panel (AID 1140).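 Also: score merges 667 nm feature emission with signal to noise over triplicate slides.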 The settings on record: WGA-A647 binding, 635 nm fluorescence, higher = more signal.
Assay [20] deals with Luciferin 4-monooxygenase (Photinus pyralis) (UniProt P08659). Kind of assay: inhibition of purified Photinus pyralis luciferase – biochemical, luminescence, purified enzyme, 2006 set, primary screen (AID 1141).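 Also: cell-free assay with purified firefly luciferase at 100 ng per well in PBS; test concentration not given here.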 The settings on record: purified firefly luciferase, SteadyGlo luminescence, 30 min; higher = more signal, called active from +8 up or from −8 down.

Calls of active or inactive are those of the source.

Sequence of Fibroblast growth factor 2 (Homo sapiens) (P09038 whole entry, looked up): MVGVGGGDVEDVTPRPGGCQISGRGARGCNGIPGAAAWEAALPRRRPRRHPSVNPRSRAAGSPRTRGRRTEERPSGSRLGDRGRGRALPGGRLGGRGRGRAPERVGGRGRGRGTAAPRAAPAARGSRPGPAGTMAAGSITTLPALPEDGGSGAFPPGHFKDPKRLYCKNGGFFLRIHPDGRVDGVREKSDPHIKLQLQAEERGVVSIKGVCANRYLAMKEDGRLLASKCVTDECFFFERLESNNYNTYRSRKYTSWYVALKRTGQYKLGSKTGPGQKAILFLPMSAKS
Sequence of Luciferin 4-monooxygenase (Photinus pyralis) (P08659 whole entry, looked up): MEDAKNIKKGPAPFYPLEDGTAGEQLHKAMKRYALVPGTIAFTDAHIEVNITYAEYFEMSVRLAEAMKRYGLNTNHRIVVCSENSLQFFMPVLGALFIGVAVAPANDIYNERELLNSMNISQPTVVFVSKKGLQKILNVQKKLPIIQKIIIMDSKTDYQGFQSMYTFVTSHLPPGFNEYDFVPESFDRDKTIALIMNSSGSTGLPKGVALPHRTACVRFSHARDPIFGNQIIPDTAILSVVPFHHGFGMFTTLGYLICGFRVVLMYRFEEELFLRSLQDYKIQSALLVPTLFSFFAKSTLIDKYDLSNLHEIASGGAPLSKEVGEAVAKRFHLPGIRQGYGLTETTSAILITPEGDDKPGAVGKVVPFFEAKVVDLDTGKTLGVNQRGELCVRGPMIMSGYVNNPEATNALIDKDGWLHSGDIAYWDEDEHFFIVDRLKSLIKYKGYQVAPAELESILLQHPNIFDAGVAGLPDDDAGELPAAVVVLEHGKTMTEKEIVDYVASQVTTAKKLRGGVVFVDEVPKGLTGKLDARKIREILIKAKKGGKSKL
Sequence of Follistatin (Homo sapiens) (P19883 whole entry, looked up): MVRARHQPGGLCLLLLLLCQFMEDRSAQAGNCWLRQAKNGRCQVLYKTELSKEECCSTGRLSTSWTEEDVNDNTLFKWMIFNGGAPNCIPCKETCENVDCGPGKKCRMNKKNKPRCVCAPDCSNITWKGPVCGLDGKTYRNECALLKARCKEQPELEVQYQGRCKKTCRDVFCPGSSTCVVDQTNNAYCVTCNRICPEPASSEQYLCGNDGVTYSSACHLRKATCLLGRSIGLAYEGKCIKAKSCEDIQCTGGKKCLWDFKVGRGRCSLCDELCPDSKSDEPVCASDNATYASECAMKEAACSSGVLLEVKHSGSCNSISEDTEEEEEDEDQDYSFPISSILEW
Sequence of Focal adhesion kinase 1 (Homo sapiens) (Q05397 whole entry, looked up): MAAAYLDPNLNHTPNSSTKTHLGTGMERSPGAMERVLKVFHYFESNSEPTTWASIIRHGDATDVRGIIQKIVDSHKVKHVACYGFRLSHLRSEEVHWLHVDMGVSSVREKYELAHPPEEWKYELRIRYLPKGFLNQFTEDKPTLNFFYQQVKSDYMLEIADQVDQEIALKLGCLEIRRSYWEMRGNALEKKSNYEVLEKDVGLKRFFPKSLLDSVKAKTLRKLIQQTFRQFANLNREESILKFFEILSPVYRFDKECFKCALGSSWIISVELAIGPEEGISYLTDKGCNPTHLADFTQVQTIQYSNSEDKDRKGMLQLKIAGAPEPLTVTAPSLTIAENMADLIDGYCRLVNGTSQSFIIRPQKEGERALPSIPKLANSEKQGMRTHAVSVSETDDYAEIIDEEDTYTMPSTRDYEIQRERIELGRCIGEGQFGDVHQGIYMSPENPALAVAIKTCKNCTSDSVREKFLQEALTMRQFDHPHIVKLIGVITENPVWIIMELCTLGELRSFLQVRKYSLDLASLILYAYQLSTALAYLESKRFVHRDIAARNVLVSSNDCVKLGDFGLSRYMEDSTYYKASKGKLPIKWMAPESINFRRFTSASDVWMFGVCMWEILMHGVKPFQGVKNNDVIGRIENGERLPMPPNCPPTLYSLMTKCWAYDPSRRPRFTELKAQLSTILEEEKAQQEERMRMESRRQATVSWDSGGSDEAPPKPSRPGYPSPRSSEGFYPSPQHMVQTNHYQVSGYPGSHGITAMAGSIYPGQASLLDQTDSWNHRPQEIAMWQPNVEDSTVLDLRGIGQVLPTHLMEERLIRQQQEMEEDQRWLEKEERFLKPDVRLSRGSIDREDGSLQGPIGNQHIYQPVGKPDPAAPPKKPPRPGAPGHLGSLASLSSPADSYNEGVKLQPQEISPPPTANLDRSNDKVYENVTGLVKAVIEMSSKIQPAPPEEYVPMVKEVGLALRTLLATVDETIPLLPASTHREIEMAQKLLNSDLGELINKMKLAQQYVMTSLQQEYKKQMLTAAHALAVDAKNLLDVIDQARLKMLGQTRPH
Sequence of Albumin (Bos taurus) (P02769 whole entry, looked up): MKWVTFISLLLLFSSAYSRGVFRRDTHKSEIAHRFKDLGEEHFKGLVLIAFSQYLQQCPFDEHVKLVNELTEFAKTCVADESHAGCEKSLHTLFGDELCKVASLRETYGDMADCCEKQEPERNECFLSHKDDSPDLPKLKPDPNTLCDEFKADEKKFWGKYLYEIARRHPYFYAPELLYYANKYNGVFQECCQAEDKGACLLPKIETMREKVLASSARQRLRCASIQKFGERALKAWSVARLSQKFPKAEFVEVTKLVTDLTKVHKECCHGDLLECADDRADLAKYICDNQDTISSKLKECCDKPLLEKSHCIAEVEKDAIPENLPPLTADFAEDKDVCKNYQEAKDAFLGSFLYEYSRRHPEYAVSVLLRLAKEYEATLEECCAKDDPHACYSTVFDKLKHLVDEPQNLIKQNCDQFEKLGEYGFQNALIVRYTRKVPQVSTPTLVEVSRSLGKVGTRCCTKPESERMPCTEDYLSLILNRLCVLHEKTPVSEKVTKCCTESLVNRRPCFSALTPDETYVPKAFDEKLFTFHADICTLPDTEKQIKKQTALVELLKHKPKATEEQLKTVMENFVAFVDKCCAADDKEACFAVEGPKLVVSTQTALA
Sequence of Concanavalin-A (Canavalia ensiformis) (P02866 whole entry, looked up): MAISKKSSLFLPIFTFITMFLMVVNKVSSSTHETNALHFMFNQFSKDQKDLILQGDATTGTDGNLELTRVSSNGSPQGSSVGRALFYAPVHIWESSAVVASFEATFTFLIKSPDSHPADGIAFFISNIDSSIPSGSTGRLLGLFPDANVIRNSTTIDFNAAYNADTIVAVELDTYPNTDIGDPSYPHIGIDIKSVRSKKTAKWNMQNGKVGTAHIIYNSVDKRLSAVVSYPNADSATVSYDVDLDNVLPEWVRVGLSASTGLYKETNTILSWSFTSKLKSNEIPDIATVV

For the compound `CCCCCCc1nc(C2CC2)cc2c1[Si](C(C)C)(C(C)C)OC2`, the composite z-score in [1] was -0.858; in assay [3], -0.197; in assay [4] it was -0.176; in [5] it was -0.513; in [6], -0.535; in [7] it was -0.0031. In addition, the composite z-score was -0.826 in [8]; -0.463 in assay [9]; -0.334 in assay [10]; -1.08 in assay [11]; -1.14 in [12]; -0.295 in [13]. Further, the composite z-score in [14] is 0.691; in [15], -0.706; in [16], -0.644; in assay [18], -0.568; in assay [19], -0.222. Further, in assay [2], the composite Z-score is 0.289 (inactive). The values for the z-score in [17] and in [20] were -1.37 and 0.766 (inactive), respectively.
For `[N-]=[N+]=NCc1ccccc1C[C@@]1(C(=O)NCc2ccccc2)N=C(c2ccc(OCCCO)cc2)O[C@@H]1c1ccccc1N=[N+]=[N-]`, the composite z-score in [1] was 0.428; in assay [3], -0.102; in assay [4], -0.0527; in assay [5], 0.301; in assay [6] it was -0.0255; in assay [7], 0.472. The composite z-score in assay [8] is 1.06; in assay [9], -1.06; in assay [10], 0.725; in assay [11] it was 1.64; in [12] it was 1.18; in assay [13], 0.0861. The composite z-score is 0.948 in assay [14]; 0.557 in [15]; -0.58 in assay [16]; -0.324 in assay [18]; 1.15 in assay [19]. Further, in [2], the composite Z-score was -0.126 (inactive). Further, the values for the z-score in assay [17] and in [20] were 1.12 and -6.99 (inactive), respectively.
Take `CN(C)CCCCNC(=O)[C@@H]1C[C@@H]2C(=O)N[C@@H](Cc3ccccc3)C(=O)N2[C@@H]1c1cccc(OCCO)c1`: the composite z-score in [1] is -0.0493; in assay [3], -0.239; in [4], -0.153; in assay [5], 0.74; in assay [6], 2.59; in [7], 1.11. The composite z-score is 1.06 in [8]; 1.08 in [9]; 1.07 in assay [10]; 2.09 in [11]; 0.579 in assay [12]; -0.0323 in assay [13]. For the same compound, the composite z-score in [14] amounted to 0.513; in assay [15], 1.33; in [16], 1.75; in [18] it was 1.65; in [19] it was 0.645. Besides, the composite Z-score in [2] is 1.1 (inactive). The z-score is 1.53 in assay [17] and -2.68 (inactive) in assay [20].
In the case of `[N-]=[N+]=NCc1ccccc1C[C@@]1(C(=O)N2CCCCC2)N=C(c2ccc(OCCCO)cc2)O[C@@H]1c1ccccc1`, the composite z-score in assay [1] was 0.901; in assay [3], -0.102; in [4], -0.299; in [5], 0.606; in assay [6], 1.28; in [7] it was -0.0762. Also, the composite z-score is 1.07 in assay [8]; -1.27 in [9]; 0.64 in assay [10]; 0.686 in assay [11]; 1.12 in [12]; 0.214 in [13]. Also, the composite z-score was 0.519 in assay [14]; 0.24 in assay [15]; 0.201 in assay [16]; -0.693 in assay [18]; 0.636 in [19]. For the same compound, the composite Z-score in assay [2] is 0.269 (inactive). Besides, the z-score is 0.144 in assay [17] and -0.362 (inactive) in [20].
`COc1ccc([Si](C)(C)[C@H]2[C@H](CC(=O)N(CCO)Cc3ccccc3)O[C@@]3(C(=O)N(Cc4cccc(N5CCOC5=O)c4)c4ccccc43)[C@@H]2C)cc1`: the composite z-score in assay [1] was -0.255; in [3], -0.0288; in assay [4] it was -0.104; in assay [5], 0.591; in assay [6], 1.1; in [7], 0.735. In addition, the composite z-score in assay [8] came out at 1.3; in assay [9], 0.623; in [10], 0.995; in [11], 1.65; in [12], 0.922; in assay [13], 0.647. Also, the composite z-score in assay [14] turned out to be 0.206; in assay [15] it was 1.06; in assay [16] it was 0.494; in [18], 0.857; in assay [19], 0.321. In addition, the composite Z-score in assay [2] is 0.897 (inactive). The z-score in assay [17] is -0.791; in assay [20] it was 0.271 (inactive).
Regarding `COC(=O)[C@@]1(Cc2ccc(OC)cc2)[C@H]2c3cc(C(=O)N4CCCC4)n(Cc4cccc5ccccc45)c3C[C@H]2CN1C(=O)c1ccccc1`, the composite z-score in assay [1] turned out to be 1.02; in [3], 0.137; in assay [4], 0.377; in [5], 0.757; in assay [6], 2.55; in assay [7], 0.592. Moreover, the composite z-score in assay [8] was 0.462; in assay [9], -0.133; in assay [10], 0.686; in [11], 1.57; in assay [12], 1.2; in assay [13], 0.164. Also, the composite z-score was 0.704 in assay [14]; 0.36 in [15]; -0.247 in assay [16]; -0.245 in [18]; 0.396 in [19]. For the same compound, the composite Z-score in [2] is -0.115 (inactive). Besides, the z-score in [17] was 1.07; in assay [20] it was 1.31 (inactive).
